In all, about 640,000 compounds went through this assay and about 9,300 (1.5%) were called active. Only a selection was taken, and actives are over-represented in it overall. Unmarked numbers belong to inactive results. No stated cut-off is given here; in the data, active means inhibition above about 32%; inactive means the rest.

This experiment is described as follows: TEAD-YAP interaction inhibition, primary screen, TEAD-YAP interaction inhibitor project, luminescence, HEK-TIYL cells (AID 1259422).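 Further: 0% = median of test compound wells and 100% = reference inhibitor wells.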 The conditions noted are these: TEAD-Gal4/YAP UAS-luciferase luminescence, at 9.12 µM, active compounds read high.
Consider `Fc1ccc(C2=Nc3ccc(F)cc3C(C3CC3)=NN2)cc1`, for which the inhibition (in general, the relative decrease from the control value, in per cent) was -2.31%.
On to `Oc1ccc(CCNc2nc(Nc3ccc(N4CCOCC4)cc3)nc3c2ncn3-c2ccccc2)cc1`, for which the inhibition is 9.04%.
`Cc1cnc(Nc2ccc(N3CCOCC3)cc2)nc1NCc1cccc(C(F)(F)F)c1`: the inhibition is 67.6% (active).
Then `COCCCNC(=O)Cn1cc(/C=C(\C#N)C(=O)NCc2ccco2)c2ccccc21`, with 3.94%; and `COc1ccc(Nc2nc(N3CCCC3)nc(N3CCCC3)n2)cc1`, with 1.54%; and `O=c1oc2cc(O)ccc2cc1-c1ccc(F)cc1`, with 36% (active).
`OCCNCCCOc1ccc(I)cc1`: the inhibition is 15.9%.
As for `CCn1c(COc2ccccc2)nnc1Sc1ccc([N+](=O)[O-])cc1C=O`, the inhibition is 59.5% (active).
In the case of `Ic1ccc2ncnc(NCC3CCCO3)c2c1` (stereo unspecified), the inhibition is 25.4%.
Turning to `CC(=O)NC(c1cccs1)c1cc(Cl)c2cccnc2c1O` (stereo unspecified), the inhibition is 80.8% (active).
The result for `Cc1nn2c(NCc3ccncc3)c3c(nc2c1-c1ccccc1)CCC3` reads -22.7%; that for `O=C1C2C3C=CC(C3)C2C(=O)N1c1ccc(Oc2ccc(Br)cc2)cc1` (stereo unspecified), -3.86%.
On to `O=c1onc(-c2cccs2)n1Cc1ccccc1`, for which the inhibition is 4.82%.
For `Cc1cccc(N(CC(=O)Nc2ccc(-c3nc4ccc(C)cc4s3)cc2)S(C)(=O)=O)c1`, the inhibition was 8.01%.
Take `Cc1ccc(C)c(OCC(=O)NC(C)(C)C)c1`: the inhibition was 1.69%.
For `Oc1ccc(-c2nc(-c3ccccc3Cl)no2)cc1`, the inhibition was 64.7% (active).
The result for `CCN1CCSc2ccc(C(=O)NCCCOC)cc21` reads 0.64%.
The result for `CC(=O)N1CCc2cc(S(=O)(=O)NC3CCCCC3)ccc21` reads 10.8%; that for `CC1Nc2c(c(=O)oc3ccccc23)NC1=O` (stereo unspecified), -13.4%; that for `CCOC(=O)c1ccccc1NS(=O)(=O)c1ccc(OC)cc1`, 46.5% (active).
The result for `C=CCn1c(SCC(=O)N2CCCCCC2)nc2scc(-c3ccc(C)o3)c2c1=O` reads -7.67%; that for `CCCCn1c(CNC(=O)c2cccc(OC)c2)nnc1SCC(=O)Nc1sc2c(c1C(=O)OCC)CCCC2`, 1.81%.
Regarding `Cc1ccccc1-n1c(=S)sc2c(=O)n(-c3ccccc3)c(SCc3cccc([N+](=O)[O-])c3)nc21`, the inhibition is -6.72%.
Then `COc1ccc(CC(=O)Nc2nnc(SCC(=O)Nc3nnc(C)s3)s2)cc1`, with 12.5%; and `COC(=O)c1ccc2c(c1)C(=O)/C(=C\c1ccccc1O)O2`, with -31.1%.
Then `COCCC(=O)NC(C)c1nnc2n1CCN(Cc1ccc(C)cc1)CC2` (stereo unspecified), with 10.5%.
The result for `Cc1cc(C)nc(/N=C(/NC(=O)c2ccc(F)cc2)Nc2ccc(F)cc2F)n1` reads 2.84%.
In the case of `C=CCOC(=O)N1CCC(C(=O)NC(c2ccc(F)cc2)c2ccccn2)CC1` (stereo unspecified), the inhibition was 6.83%.
Then `c1ccc2nc(-c3nc4ccccc4s3)ccc2c1`, with 50.1% (active); and `FC(F)Oc1ccc(-c2csc(=Nc3cccnc3)n2C2CC2)cc1`, with 50.1% (active).
The result for `O=C(CSCC(=O)N1CCCC1)Nc1nc(-c2ccc(Cl)s2)cs1` reads -0.25%.
The result for `O=C(Cc1ccc(Cl)c(Cl)c1)N1CCC(O)(c2ccccn2)CC1` reads 0.43%; that for `CN1CCN(c2ccc(-c3cc(NCCOc4ccccc4)nc(N)n3)cc2)CC1`, 23.1%; that for `COc1ccc(-c2csc(=Nc3ccccc3)n2C)cc1`, -28.4%.
With `COc1ccc(OC)c(N/C=C(/C#N)c2nc(-c3ccc(OC)c(OC)c3)cs2)c1`, the inhibition is 0.19%.
As to `O=C(NC1CCN(Cc2ccccc2)CC1)c1cccc(Nc2nccc3ccccc23)c1`, the inhibition was 2.07%.
The result for `Cc1cccc(CC(=O)Nc2cnn(-c3cccc(C(=O)N(C)Cc4ccon4)c3)c2)c1` reads 8.24%.
Then `Cc1ccc(OCC(=O)Nc2nc(-c3ccccc3)cs2)c(Br)c1`, with 5.91%.
Turning to `Cc1noc(C)c1NC(=O)N1CCC2(CC1)OCc1ccccc1O2`, the inhibition was -5.79%.
Then `CN1CCN(c2ncnc3c2c(-c2ccccc2)cn3-c2ccccc2)CC1`, with 4.3%; and `CC(=O)N(C1=C(N2CCOCC2)C(=O)c2ccccc2C1=O)C1CCCCC1`, with 13.4%.
With `O=C(NCC1CCCN(Cc2nc(-c3ccccc3)cs2)C1)c1cccs1` (stereo unspecified), the inhibition is 9.19%.
Then `O=C(c1c[nH]c(=O)n(-c2ccc(F)c(Cl)c2)c1=O)N1CCCc2ccccc21`, with 38.2% (active).
Then `O=C(Nc1ccc(N2CCC(N3CCN(CCO)CC3)CC2)cc1)c1cccc(Cl)c1`, with -1.49%; and `COc1ccc(-c2cc(C(=O)N3CCCCC3)no2)cc1`, with 6.05%; and `COc1cc(Nc2nc(NCc3cccnc3)c3ncn(-c4ccsc4)c3n2)cc(OC)c1OC`, with 30.7%.
With `COc1c(C)cccc1C1=N/C(=C\c2cccc([N+](=O)[O-])c2)C(=O)O1`, the inhibition is 9.8%.
Then `O=C(CC1C(=O)N(c2ccc(F)cc2)C(=O)N1Cc1cccs1)Nc1ccc(F)cc1` (stereo unspecified), with 5.51%; and `O=C1CN(c2ccccc2F)C(=O)CN1/N=C/c1ccccc1Cl`, with -10.8%.
Turning to `COc1ccc(/C=N/Nc2ncnc3nc[nH]c23)cc1OC`, the inhibition was -5.99%.
With `COCCNc1c(C(C)Cc2ccc3c(c2)OCO3)nc2cnccn12` (stereo unspecified), the inhibition was -1.93%.
The result for `CCc1nnc2sc(-c3ccc(NC(=O)COc4ccccc4[N+](=O)[O-])cc3)nn12` reads 1.75%; that for `CNC(=O)c1ccccc1Nc1nc(Nc2ccc(-n3cnc(-c4ccc(C)nc4)n3)cc2)ncc1Cl`, 8.52%.
The result for `COc1ccc(-c2noc(CNC(=O)c3ccc(Br)cc3)n2)cc1` reads -8.01%.
Then `COc1cc(C#N)cc(Cl)c1OC(C)=O`, with 3.38%; and `CN(C)CCNc1ccnc2c(-c3ccc(F)c(Cl)c3)cnn12`, with -31.8%; and `COc1ccccc1N1CCN(C(=O)c2ccc(Cl)c([N+](=O)[O-])c2)CC1`, with 49% (active).
Consider `COc1ccc(NC(=O)Cc2coc3ccc(C)cc23)cc1`, for which the inhibition is -3.85%.
Regarding `CN(C)c1nc(N)nc(CSc2nnnn2-c2cccc3ccccc23)n1`, the inhibition is 35.1% (active).
The result for `CC(=O)C1=C(c2ccc(C(C)(C)C)cc2)N(C(C)=O)n2cnnc2S1` reads 84% (active); that for `COc1ccc(/C=C2/C(=O)NN(c3cccc(Cl)c3)C2=O)cc1`, 5.26%.
On to `c1cc(-c2nc3c(c(N4CCCCC4)n2)CNCC3)ccn1`, for which the inhibition is -3.63%.
Take `c1cncc(-n2cnc(-c3ccnc(Nc4ccc(N5CCOCC5)cc4)c3)n2)c1`: the inhibition is -10.2%.
Then `C=CCOC(=O)c1[nH]c2c(c1C)C(=O)CC(c1ccccc1)C2` (stereo unspecified), with 42.7% (active); and `Cc1cccc(NC(c2ccc3c(c2)OCO3)c2ccc3ccc(C)nc3c2O)n1` (stereo unspecified), with 15.8%; and `O=C(Nc1ccccc1C(F)(F)F)c1cc(S(=O)(=O)NC2CCCC2)ccc1F`, with 1.13%.
Consider `COc1ccccc1N1CCN(C(=O)CSc2nc3ccsc3c(=O)n2CCc2ccccc2)CC1`, for which the inhibition was 43.9% (active).
Then `CCOc1cc(-c2nc3sc4c(c3c(=O)[nH]2)CCCC4)cc(Br)c1OCc1ccccc1F`, with -1.86%.
Then `CC(=O)Nc1ccc2nc(NC(=O)c3cc4cc([N+](=O)[O-])ccc4s3)sc2c1`, with 16.6%; and `NC(=O)c1ccc(N=Cc2cccc(O)c2O)cc1`, with -12.1%; and `OCCNc1ncnc2c1cnn2-c1ccccc1`, with -28.4%.
With `N#Cc1ccsc1NC(=O)COC(=O)CC12CC3CC(CC(C3)C1)C2`, the inhibition is -33.5%.
On to `COCCN(C(=O)CN1C(=O)c2ccccc2C1=O)C1(C(=O)Nc2ccccc2)CCCC1`, for which the inhibition was 4.63%.
For `COC(=O)CSc1nnc2c3ccccc3n(CCc3ccccc3)c2n1`, the inhibition was -5.74%.
With `CCOc1ccc(NC(=O)c2ccc(C#N)cc2F)cc1`, the inhibition was -9.3%.
The result for `c1nc(Nc2ccc(N3CCOCC3)cc2)cc(N2CCOCC2)n1` reads 2.49%; that for `S=c1[nH]c(-c2ccc(Cl)cc2)cn1-c1cccc(Cl)c1`, -6.64%; that for `Cc1ccc(NC(=O)c2cc(S(=O)(=O)N3CCC(C)CC3)ccc2F)cc1F`, -4.47%.
Take `COc1ccc(-n2ncc3c(N4CCCC(C)C4)ncnc32)cc1` (stereo unspecified): the inhibition was 94.8% (active).
Then `NC(=O)C(=O)N/N=C/c1cn(-c2ccccc2)nc1-c1cccs1`, with -10.6%; and `CC(=O)N1c2ccccc2N=C(c2ccc(C)cc2)CC1c1ccc([N+](=O)[O-])cc1` (stereo unspecified), with 2.03%; and `CCCCn1c(N)c(N2CCOCC2)c(=O)[nH]c1=O`, with 2.71%.
Then `O=C(NC1CC1)c1cccc(N2CCc3ccccc3C2)n1`, with -13.8%; and `COc1cc(OC)c(OC)cc1CN1CCN(c2ccccc2F)CC1`, with 2.95%; and `Cc1ccccc1OCC(=O)Nc1ncc(Cc2cccc(Cl)c2)s1`, with 50.4% (active).
As to `Cc1ccc(C(c2cc(Cl)c3cccnc3c2O)N2CCN(c3ccccn3)CC2)cc1` (stereo unspecified), the inhibition is 38% (active).
As for `COc1ccc(S(=O)(=O)N2CCCc3ccccc32)cc1Cl`, the inhibition is 36.9% (active).
The result for `CC(Oc1ccccc1)c1nc(-c2ccccn2)no1` (stereo unspecified) reads -32.3%; that for `Oc1ccc(Cl)cc1C1=Nc2ccccc2N=C(c2cccc(F)c2)C1`, -24.4%; that for `Clc1ccc(CN2CCC[C@H]2c2nc3ccc(-c4ccncc4)cc3[nH]2)cc1`, -0.35%.
Then `COc1cc(C=Nc2ccc(NC(C)=O)cc2)ccc1OC(=O)c1cccs1`, with -6.6%.

(Values after PubChem BioAssay AID1259422 (The Scripps Research Institute Molecular Screening Center, 2018).)
